High-throughput results from PubChem.
In the library only some 2.4% were active in any assay of this set; here they are far more common.
HTT promoter inh: Primary qHTS for Identification of Small Molecule Inhibitors of Huntingtin Promoter Activity. HEK293 HTT promoter firefly luciferase reporter, 24 h. 0.93% of 48,000 active. Potency, µM (top dose mostly 57.5 µM), without a hit: at the highest dose activity change, negative = inhibition, hits mostly inhibitors; further: nearly all actives have a fitted effect of over 50% in size
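Firefly luciferase signal from promoter-reporter HEK293 cells was scaled between vehicle (0%) and zero RLU (-100%). Compounds were tested at final concentrations of up to 57.5 uM over 24 h at 37 degrees C. PTC124 at 50 uM final served as control inhibitor.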
HTT-AS promoter: Primary qHTS for Identification of Small Molecule Activators of Huntingtin-Antisense Promoter Activity; HEK293 HTT-AS promoter firefly luciferase reporter, 24 h; response scale: percent change from vehicle, -100% = no light; Potency, µM (series often up to 57.5 µM), for inactives: at the top dose activity change, positive = activation, most hits filed as activators; 0.24% of 48,000 active; further: nearly all actives have a fitted effect of over 55% in size
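Firefly luciferase signal from promoter-reporter HEK293 cells was scaled between vehicle (0%) and zero RLU (-100%). Compounds were tested at final concentrations of up to 57.5 uM over 24 h at 37 degrees C. PTC124 at 50 uM final served as control inhibitor.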
NTMT1 inh: Primary qHTS for Inhibitors of N-terminal methyltransferase 1 (NTMT1): MTaseGlo Assay | N-terminal Xaa-Pro-Lys N-methyltransferase 1 (Homo sapiens), Q9BV86 | NTMT1 MTase-Glo SAH luminescence, purified enzyme | Potency, µM (top dose mostly 114 µM), without a hit: at the highest dose activity change, negative = inhibition, actives largely listed as inhibitors | 2.5% of 59,000 active;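 further: plate controls were DMSO vehicle for no effect and no enzyme for full effect; nearly all actives have a fitted effect of over 65% in size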
Target sequence (Q9BV86 whole entry, looked up): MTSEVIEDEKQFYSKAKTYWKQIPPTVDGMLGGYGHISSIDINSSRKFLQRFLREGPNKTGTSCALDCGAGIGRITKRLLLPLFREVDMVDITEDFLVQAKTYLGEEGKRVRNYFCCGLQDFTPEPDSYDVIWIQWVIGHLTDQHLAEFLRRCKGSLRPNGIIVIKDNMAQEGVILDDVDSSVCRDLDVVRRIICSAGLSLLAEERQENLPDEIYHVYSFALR
* hit, by the source's call; ! = not confirmed by another sample; [ ] = dose if it differs, or a comment. The call rests on the fitted dose curve; in most records, active means well fitted curve in the direction sought with a large enough effect; inconclusive means small, poorly fitted or top-dose-only effect, or another doubt; inactive means no such curve, though single readings can be large; an effect the other way counts as inactive or inconclusive. Potency means the concentration at half of the fitted maximal effect.

What do the screens show for `CCCNC(=O)c1cnn2c(C)c(Cc3c(C)cc(C)cc3C)c(C)nc12`?
HTT promoter inh: 5.01µM*; HTT-AS promoter: -47.4%; NTMT1 inh: 4.8%

What do the screens show for `COc1ccc(C2CC(=O)c3c([nH]c(C(=O)OC4CCCC4)c3C)C2)cc1OC` (stereo not given)?
HTT promoter inh: -19.7%; HTT-AS promoter: -24.1%; NTMT1 inh: 0.0%

How did O=C(c1ccc(Nc2nccc(-c3cc4ccccc4s3)n2)cc1)N1CCC(N2CCCC2)CC1 do in these assays?
HTT promoter inh: -22.0%; HTT-AS promoter: -37.0%; NTMT1 inh: 28.2µM*!

Results for CCCOc1ccc(C(=O)Nc2ccc(-c3cc4ccccc4oc3=O)c(C)c2)cc1 ?
HTT promoter inh: inconclusive; HTT-AS promoter: -12.0%; NTMT1 inh: -5.8%

How did CC(=O)Nc1sc2c(c1-c1ccc(N[S+](C)(=O)[O-])cc1)CCNC2 do in these assays?
NTMT1 inh: -2.5%

What do the screens show for `CC(C)(C)c1ccc(-c2ccc(=O)n(CC(=O)NCCc3ccccc3)n2)cc1`?
NTMT1 inh: 15.1%

Results for CC1=C(C(=O)Nc2nccs2)C(c2ccccc2Br)N=C(Nc2nc3ccccc3o2)N1 (stereo not given) ?
NTMT1 inh: 16.5%

What do the screens show for `COc1ccccc1CNC(=O)C(=O)NCC(c1cccnc1)N1CCN(c2ccc(F)cc2)CC1` (stereo not given)?
HTT promoter inh: inconclusive; HTT-AS promoter: -46.2%; NTMT1 inh: 2.9%

Results for CCC(=O)N1CCOc2c(cc(-c3cc(OC)cc(OC)c3)cc2C(=O)N[C@H]2CCCN(C)C2)C1 ?
NTMT1 inh: -17.1%

Results for Nc1nc(OC(c2ccc(-c3cccc(F)c3)cc2)C(F)(F)F)cc(-c2ccc(C[C@H](N)C(=O)O)cc2)n1 (stereo not given in full) ?
NTMT1 inh: 12.2%

Results for Cc1cc(NC(=O)c2cc(Cl)ccc2Cl)ccc1-c1cc2ccccc2oc1=O ?
HTT promoter inh: 10µM*; HTT-AS promoter: -33.7%; NTMT1 inh: 6.8%

Results for CC(C)(C)OC(=O)N1CCC(C(=O)Nc2ccc([S+](=O)([O-])Nc3nccs3)cc2)CC1 ?
NTMT1 inh: 15.1%

How did CC/C(=C(/c1ccc(/C=C/C(=O)O)cc1)c1ccc2[nH]ncc2c1)c1ccc(F)cc1Cl do in these assays?
NTMT1 inh: 31.6µM*

What do the screens show for `CCC(C=C[C@@H]1OC(=O)C=C[C@H]1C)=C[C@H](C)CC=CC(C)=C[C@@H](C)C(=O)[C@@H](C)[C@H](O)[C@@H](C)CC(C)=CC(=O)O`?
HTT promoter inh: inconclusive; HTT-AS promoter: -35.7%[2.23 µM]; NTMT1 inh: 1.01µM*

Results for Cc1ccc(C)n1-c1cccc(C(=O)O)c1 ?
NTMT1 inh: 2.24µM*

Results for Cc1cc(C)cc(NC(=O)Cc2ccc(OC(C)(C)C(=O)O)cc2)c1 ?
NTMT1 inh: 0.2%[57.5 µM]

Results for Cc1cc(N[S+](=O)([O-])c2ccc(NC(=O)Cc3ccc(C(F)(F)F)c(F)c3)cc2)no1 ?
NTMT1 inh: 7.5%

What do the screens show for `CC(=O)c1cccc(NC(=O)CCCN2C(=O)COc3ccc(C)cc32)c1`?
HTT promoter inh: inconclusive; HTT-AS promoter: -20.9%; NTMT1 inh: 79.4µM*

Results for CCc1ccccc1NC(=O)CCCN1C(=O)COc2ccc(C)cc21 ?
HTT promoter inh: -19.4%; HTT-AS promoter: -13.8%; NTMT1 inh: -19.2%

How did O=C1Nc2ccc(I)cc2/C1=C/c1cc(Br)c(O)c(Br)c1 do in these assays?
NTMT1 inh: 3.55µM*

What do the screens show for `COc1ccc(Cn2c(CO)cnc2SCc2ccc(C)cc2)cc1`?
HTT promoter inh: 63.5%; HTT-AS promoter: inconclusive; NTMT1 inh: -6.8%

Results for Nc1cccc(-c2cc3c(Oc4cccc(O)c4)ncnc3[nH]2)c1 ?
HTT promoter inh: inconclusive; HTT-AS promoter: -21.5%; NTMT1 inh: 22.4µM*!

Results for O=C(NCCc1ccccc1)C1CCN(c2nc(-c3ccc(Br)cc3)cs2)CC1 ?
NTMT1 inh: 5.01µM*

What do the screens show for `Fc1ccc(-c2nc(-c3ccncc3)nc3ccccc23)cc1F`?
NTMT1 inh: 6.5%

What do the screens show for `COc1cccc(CN2C(=O)c3ccccc3NC2c2ccc(OC)c(COc3c(C)cc(NC(C)=O)cc3C)c2)c1` (stereo not given)?
NTMT1 inh: 13.1%

Results for CCCCC(CC)CN=C(N)NC(N)=NCCCCCCN=C(N)NC(N)=NCC(CC)CCCC (stereo not given) ?
HTT promoter inh: inconclusive; HTT-AS promoter: -76.7%; NTMT1 inh: 3.16µM*

How did CC(=O)c1ccc(NC(=O)CC2Nc3cc(C)c(C)cc3NC2=O)cc1 (stereo not given) do in these assays?
HTT promoter inh: inconclusive; HTT-AS promoter: -52.8%; NTMT1 inh: 9.5%

What do the screens show for `Cc1ccc(-c2noc(-c3cccnc3NCc3ccco3)n2)cc1`?
HTT promoter inh: 61.7%; HTT-AS promoter: inconclusive; NTMT1 inh: -2.2%

Results for COC(=O)C1C(c2ccc(O)cc2)C(C(=O)O)C1c1ccc(O)cc1 (stereo not given) ?
NTMT1 inh: 15.0%[29.8 µM]

How did CN1CCN(c2cccc(Nc3nn4c(=O)c5ccc(F)cc5nc4s3)c2)CC1 do in these assays?
NTMT1 inh: -5.0%

What do the screens show for `COc1cc(OC)cc(-c2cc3nc(C)c(CCC(=O)Nc4ccc(C(C)=O)cc4)c(C)n3n2)c1`?
HTT promoter inh: 3.16µM*; HTT-AS promoter: -78.1%; NTMT1 inh: 7.4%

How did CCCc1nnc(NC(=O)Nc2ccccc2Cl)s1 do in these assays?
HTT promoter inh: 47.5%; HTT-AS promoter: 3.55µM*; NTMT1 inh: 9.0%

What do the screens show for `CC(C)C(O)(CO)CCO[C@@H]1O[C@H](CO[C@H]2OC[C@](O)(CO)[C@H]2O)[C@@H](O)[C@H](O)[C@H]1O` (stereo not given in full)?
NTMT1 inh: 3.2%[29.8 µM]

How did CCOc1ccccc1NC(=O)c1c(NCc2ccc(C)o2)sc2c1CCC(C)C2 (stereo not given) do in these assays?
HTT promoter inh: -3.1%; HTT-AS promoter: 9.0%; NTMT1 inh: -13.9%

What do the screens show for `CS(=O)(=O)c1ccc(C(=O)OCC(=O)N2CCN(C3CCCCC3)CC2)cc1[N+](=O)[O-]`?
NTMT1 inh: -4.9%
